In PubChem BioAssay (EPA / NIEHS):
Calls of active or inactive are those of the source. Rule for the calls: active = hit-call score of the fitted dose curve at least 0.9, where 1 is the maximum; inactive = score below 0.9.

Read-out: Paternally Expressed 10 (PEG10), PEG10 (gene 23089)
Assay: LTEA_HepaRG_PEG10: Life Technologies and Expression Analysis (LTEA) Assay for Paternally Expressed 10 (PEG10) using HepaRG (AID 2283520);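 for AC50: PEG10 transcript by qRT-PCR normalised to ACTB GAPDH and POLR2A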
Conditions: mRNA level, 48 h; actives raise or lower the signal
Experimental: LTEA_HepaRG is a cell based, multiplexed-readout assay that uses HepaRG, a human liver cell line, with measurements taken at 48 hours after chemical dosing on a 96-well plate.LTEA_HepaRG_PEG10 is one of 102 assay component(s) measured in the LTEA HepaRG cell culture assay. It is a marker of Cell proliferation, survival, death.Data from the assay component LTEA_HepaRG_PEG10 was analyzed into 1 endpoint. This assay endpoint, LTEA_HepaRG_PEG10, was analyzed with bidirectional fitting relative to DMSO as the negative control and baseline of activity. Using a type of inducible reporter, measures of mRNA induction for gain or loss-of-signal activity can be used to understand regulation of transcription factor activity. To generalize the intended target to other relatable targets, this assay endpoint is annotated to the dna binding intended target family, where the subfamily is xenobiotic metabolism.
A total of 1060 chemcials from the ToxCast library were tested in eight-point concentration-response experiments. Cell culture and cytotoxicity assays were conducted at Thermo Fisher Scientific's Custom Services facility (Madison, WI). A single lot of human HepaRG cells (Thermo Fisher Scientific, Frederick, MD) was used for the cell culture experiments. 96-well format collagen type I coated plates of human HepaRG cells were prepared using established methods. Briefly, cryopreserved HepaRG cells were thawed, plated at a density of approximately 100,000 cells/well in HepaRG Thaw, Plate, and General Purpose media (HPRG770, Thermo Fisher Scientific), and incubated for 48 hours. 0.5% DMSO was selected as vehicle control to balance the requisite need of DMSO in HepaRG cultures to maintain differentiation (for example, baseline metabolism, proportions of hepatocytes vs. cholangiocytes), while enabling further hepatic receptor pathway activation (for example, PXR and CAR) in response to chemical exposure. 48 hours after plating, the culture medium was replaced with HepaRG Serum-Free Incudtion Media. Cells were exposed to each test chemical in duplicate and maintained in CO2 incubators for another 48 hours. Chemical plates were thawed to room temperature and 200x concentrations of treatment groups were prepared. 8-point conentration-reponse curves were made with the highest exposure at 100 uM, followed by half-log dilutions, all in 0.5% DMSO. Each test plate contained variouse controls, induction positive controls (1mM phenobarbital), cytotoxicity positive controls ([…] aflatoxin B1), vehicle controls (0.5% DMSO), and total lysis controls (0.5% DMSO). Cell morphology images were taken using an Essen IncuCyte FLR automated microscope, with six 96-well plates imaged in about 24 minutes. Images were captured and exported and JPEG files. Spent culture media was transfered to black-well plates for the LDH assay, and remaining media was sorted at -80 C for later use. Cells were treated with RLT buffer and frozen until shipped for gene expression analysis. Total RNA was isolated from the cell suspension in 75 uL of Buffer RLT (Qiagen, Germantown, MD 20874) by Quintiles/Expression Analysis (Durham, NC) using a custom isolation procedure. Total RNA from each plate well was transferred to a preamplification plate. Fluidigm's 96.96 Dynamic ArrayTM (Fluidigm, Amsterdam, the Netherlands) technology was used for gene expression analyses by quantitative reverse transcription polymerase chain reaction (qRT-PCR, performed by Quintiles/Expression Analysis, Durham, NC)89. Standard TaqManTM Assays (Applied Biosystems/ThermoFisher Scientific, Foster City, CA) were used to assess the expression of 93 genes selected based on their selectivity and sensitivity to important hepatic receptors known to be modulated by environmental chemicals; importance in human hepatocyte functionality; and hepatotoxicity. […]

| Structure (SMILES) | AC50 | outcome |
| --- | --- | --- |
| CCc1nn(C2CCCCC2)c2cc(C3(C#N)CCC(C(=O)O)CC3)ccc12 (stereo not given) | 12.8 µM (active) | – |
| O=C(OCCOCCOC(=O)c1ccccc1)c1ccccc1 | – | inactive |
| CC(=O)NC1(c2cccc(F)c2)CCN(CC[C@@]2(c3ccc(Cl)c(Cl)c3)CN(c3ccccc3)C(=O)CO2)CC1 | – | inactive |
| N#C[C@@H]1CC(F)(F)CN1C(=O)CNC1CC2CCC(C1)N2c1ncccn1 (stereo not given in full) | – | inactive |
| OC1CCC(C2CCCCC2)CC1 (stereo not given) | – | inactive |
| O=C(O)c1ccccc1C(c1ccc(O)cc1)c1ccc(O)cc1 | – | inactive |
| CC(C)(C)CC(C)(C)c1ccc(O)c(-n2nc3ccccc3n2)c1 | – | inactive |
| OC1CCCCC1 | – | inactive |
| OCCC(F)(F)C(F)(F)C(F)(F)C(F)(F)C(F)(F)C(F)(F)F | – | inactive |
| COc1ccc([N+](=O)[O-])cc1N | – | inactive |
| CCc1ccc(CCOc2ccc(CC3SC(=O)NC3=O)cc2)nc1 (stereo not given) | 14.2 µM (active) | – |
| CCCCC(CC)COC(=O)CCCCC(=O)OCc1ccccc1 (stereo not given) | – | inactive |
| CCCCCCCC(=O)O | – | inactive |
| CCCCCCCCC(=O)O | – | inactive |
| OCCC(F)(F)C(F)(F)C(F)(F)C(F)(F)C(F)(F)C(F)(F)C(F)(F)C(F)(F)F | – | inactive |
| CCCCC(CC)COC(=O)CCCCC(=O)OCC(CC)CCCC (stereo not given) | – | inactive |
| c1ccc2c(c1)Cc1ccccc1-2 | – | inactive |
| CCCCCCCCCCCCCCCS(=O)(=O)Oc1ccccc1 | – | inactive |
| ClC1=C(Cl)C(Cl)(Cl)C(Cl)=C1Cl | – | inactive |
| CCC(=C(c1ccc(O)cc1)c1ccc(OCCN(C)C)cc1)c1ccccc1 | – | inactive |

| Structure (SMILES) | AC50 | outcome |
| --- | --- | --- |
| COCC(C)OCC(C)O (stereo not given) | – | inactive |
| CN(C)C=O | – | inactive |
| Cc1oc(-c2ccccc2)nc1CCOc1ccc(C[C@H](Nc2ccccc2C(=O)c2ccccc2)C(=O)O)cc1 | 20.8 µM (active) | – |
| CCCCCCCCOC(=O)CCCCCCCCC(=O)OCCCCCCCC | – | inactive |
| O=c1c(-c2ccc(O)cc2)coc2cc(O)ccc12 | – | inactive |
| CCCOc1sc(C(=O)N2CCC(c3cc(CN)ccc3F)CC2)c(C)c1Br | – | inactive |
| CC(C)(C)c1cc(C(C)(C)C)c(O)c(C(C)(C)C)c1 | – | inactive |
| CCOC(=O)CC(O)(CC(=O)OCC)C(=O)OCC | – | inactive |
| CCCCCCCCCCCCc1ccccc1S(=O)(=O)O | – | inactive |
| CC(C)(C)c1cccc(C(C)(C)C)c1O | – | inactive |
| CC(C)CCCCCCOC(=O)CCCCC(=O)OCCCCCCC(C)C | – | inactive |
| Oc1cccc(O)c1 | – | inactive |
| CN1CCN(c2ccccc2/C=C2\SCCN(c3ccc(Cl)c(Cl)c3)C2=O)CC1 | 14 µM (active) | – |
| CC(C)(C)c1ccc(O)c(C(C)(C)C)c1 | – | inactive |
| O=[N+]([O-])c1ccc(O)cc1 | – | inactive |
| c1ccc2c(c1)ccc1ccccc12 | – | inactive |
| CC(=O)CC(C)(C)O | – | inactive |
| COC(=O)CCCCC(=O)OC | – | inactive |
| CC[C@H](C)[C@@H](C(=O)O)n1sc2ccccc2c1=O | – | inactive |
| CCCCCCC(=O)O | – | inactive |
